A selection: hits, their analogues and other compounds. The true share with any hit is near 9.2%.
SMN2 splice up = SMN2 splice variant enhancement | HEK293 SMN2-luciferase splicing reporter, luminescence, 30-36 h | Potency, µM (highest dose often 46.1 µM), for inactives: at the highest dose activity change, positive = activation, usual class: activators | 210,000 tested, 2.8% active; note: % of control where 0% means no effect; nearly all actives have a fitted effect of over 55% in size
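qHTS luciferase splicing reporter: luminescence rises when SMN2 exon 7 is included in transfected HEK293 cells. Compound exposure lasted 30-36 h at 37C, with 4.5 mM final sodium butyrate as control, followed by a ONE-Glo read.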
ELG1 genotox = induces genotoxicity in HEK293T cells with luciferase-tagged ELG1; Potency, µM (top dose mostly 46 µM), for inactives: top-dose activity change, positive = activation, usual class: activators; HEK293T ELG1-luciferase reporter, luminescence, 16 h; 330,000 tested, 1.3% active; note: % of control where 0% means no effect; nearly all actives have a fitted effect of over 60% in size
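Cells (2,000/well) expressing the ELG1-luciferase fusion are dosed by pin tool and kept 16 hr at 37 °C, 5% CO2. Signal comes from ONE-Glo luciferase reagent after 30 min at room temperature.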
NPC1 prom act = NPC1 promoter activation | Huh7 NPC1 promoter luciferase reporter, 24 h | 320,000 tested, 2.4% active | Potency, µM (series often up to 9.22 µM), for the others: top-dose activation, usual class: activators; note: % of control where 0% means no effect; nearly all actives have a fitted effect of over 60% in size
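Huh7 reporter cells (NPC1 promoter driving luciferase) are dosed with compound for 24 h at 37 °C, 5% CO2; luciferase detection reagent is then added and luminescence measured after 10 min at ambient temperature.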
Rab9 promoter act = activators of Rab9 promoter; Huh7 Rab9 promoter-luciferase reporter, luminescence, 24 h; Potency, µM (doses to about 9.22 µM), inactives show top-dose activation, negative = inhibition, most hits filed as activators; 320,000 tested, 2.8% active; note: % of control where 0% means no effect; nearly all actives have a fitted effect of over 60% in size
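Steps: seed 1500 Huh7 Rab9-luc cells per well, rest 2 h at 37 °C; add compound in DMSO; incubate 24 h; add luciferase reagent, 10 min ambient; read luminescence.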
ELG1 repair inh = inhibitors of ELG1-dependent DNA repair in HEK293T cells; HEK293T ELG1-luciferase reporter, luminescence, 16 h; DNA damage induced by 5-fluorouridine; Potency, µM (series often up to 46.1 µM), inactives show at the highest dose activity change, negative = inhibition, usual class: inhibitors; 330,000 tested, 2.3% active; AID 504467; note: % is set by controls: 0 for no effect and ±100 for the full control effect; nearly all actives have a fitted effect of over 55% in size
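Overnight (16 hr) co-exposure of 2,000 cells/well to 5-fluorouridine and compound at 37 °C preceded detection. Luciferase was quantified via ONE-Glo luminescence; loss of signal denotes inhibition.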
FLuc modulator = counter-screen for miR-21 project: firefly luciferase inhibitors or activators | Potency, µM (highest dose often 57.5 µM), without a hit: top-dose activity change, negative = inhibition, usual class: inhibitors | P08659 | purified FLuc, Km substrates, luminescence inhibition | 360,000 tested, 6.9% active;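 note: plate controls were vehicle for no effect and reference inhibitor for full effect; nearly all actives have a fitted effect of over 55% in size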
Target sequence (P08659 whole entry, looked up): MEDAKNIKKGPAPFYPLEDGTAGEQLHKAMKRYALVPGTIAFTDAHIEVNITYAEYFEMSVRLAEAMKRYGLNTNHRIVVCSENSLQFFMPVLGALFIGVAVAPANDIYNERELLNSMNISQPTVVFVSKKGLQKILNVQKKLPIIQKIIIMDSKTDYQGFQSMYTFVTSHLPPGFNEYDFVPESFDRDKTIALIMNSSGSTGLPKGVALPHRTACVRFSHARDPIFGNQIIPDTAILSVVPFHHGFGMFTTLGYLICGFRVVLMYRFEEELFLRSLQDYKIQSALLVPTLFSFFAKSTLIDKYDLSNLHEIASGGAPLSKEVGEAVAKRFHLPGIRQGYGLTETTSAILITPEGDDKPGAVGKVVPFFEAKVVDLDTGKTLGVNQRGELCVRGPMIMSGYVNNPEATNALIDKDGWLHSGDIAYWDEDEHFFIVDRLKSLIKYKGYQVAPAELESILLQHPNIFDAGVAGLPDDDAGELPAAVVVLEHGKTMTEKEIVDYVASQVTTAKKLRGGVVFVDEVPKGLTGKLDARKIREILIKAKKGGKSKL
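Purified P. pyralis luciferase, 10 nM final, with Km-level 10 uM D-luciferin and 10 uM ATP in 50 mM Tris acetate pH 7.5, 10 mM Mg acetate, 0.01% Tween-20, 0.05% BSA; 6-point qHTS titration about 60 µM downward; luminescence read.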
Active calls of the source: *; ? = inconclusive; . = not tested or not shown; [ ] = dose if it differs, or a comment. Calls come from the whole dose curve; as a rule, active = well fitted curve in the direction sought with a large enough effect; inconclusive = small, poorly fitted or top-dose-only effect, or another doubt; inactive = no such curve, though single readings can be large; an effect the other way counts as inactive or inconclusive. Potency is the fitted concentration of half-maximal effect.

SMILES	SMN2 splice up	ELG1 genotox	NPC1 prom act	Rab9 promoter act	ELG1 repair inh	FLuc modulator
COc1cccc(C(=O)NC2CCCc3c2cnn3-c2ccc(C)c(C)c2)c1OC (stereo not drawn)	.	-10%	0%	-2%	-14%	1%
CCOC(=O)c1ccc(S(=O)(=O)Nc2ccc(N3CCOCC3)cc2)cc1	.	-1%	-1%	1%	4%	1%
Cn1c(-c2ccc(CN3CCCCC3)o2)nc2ccccc21	13µM*	?	?	?	?	15µM*
CC(/C=N/NC(=O)c1ccncc1)=C\c1ccccc1	-7%	6%	19%	-2%	?	7.6µM*
Cc1cccc(NC(=O)NNC(=O)c2cc3occc3[nH]2)c1C	.	1%	2%	1%	6%	1%
Cc1ccc(CNC(=O)CSc2n[nH]c(-c3ccc(F)cc3)n2)cc1	.	.	.	.	.	-20%
O=C(COC(=O)c1cc(Cl)ccc1O)c1ccc2c(c1)OCO2	.	8%	?	30%	?	1.9µM*
CCC(=O)c1ccc(N2CCN(C(=O)c3ccccc3F)CC2)c(F)c1	-23%	-14%	8%	-4%	?	-10%
COc1ccccc1Nc1nc2nonc2[nH]c1=O	.	-3%	-3%	-10%	7%	?
COc1ccc(-c2cc(C(=O)N3CCN(c4ncccn4)CC3)c3ccccc3n2)cc1	.	0%	?	?	16µM*	0.67µM*
Cc1occc1C(=O)NNC(=O)CN1C(=O)NC(C)(c2ccccc2)C1=O (stereo not drawn)	.	1%	-1%	-6%	1%	-1%
O=C(NC1CCCC1)c1ccc(CSc2nc3cccnc3n2Cc2ccc(F)cc2)cc1	.	.	.	.	.	-8%
Cc1cccc(NC(=O)Cn2c([N+](=O)[O-])cnc2C)c1C	0%	0%	0%	0%	6%	2%
COCCN1Cc2cccc(C(=O)Nc3ccc(Cl)cc3Cl)c2C1=O	-12%	.	.	.	.	4%
O=C(CCS(=O)(=O)c1cc(Br)cc2c1N(C(=O)C1CC1)CC2)N1CCN(c2ccccn2)CC1	1%	-6%	1%	15%	0%	-3%
COc1cc(NC(=O)c2cc(-c3ccc4c(c3)OCO4)on2)cc(OC)c1OC	3%	-2%	-33%	-28%	-4%	2%
CCOC(=O)c1c(NC(=O)CCN2CCOCC2)sc2c1CC(C)(C)OC2	?	1%	-4%	-8%	?	6%
CC1=C(c2ccc(Cl)cc2)S(=O)(=O)N=C1N1CCN(c2cccc(C)c2)C(C)C1 (stereo not drawn)	.	.	.	.	.	-14%
COc1cccc(-c2nnc3sc(-c4cccs4)nn23)c1	?	16%	3.2µM*	2.8µM*	3%	?
N/C(=N\OC(=O)c1ccc(Cl)cc1)c1ccccn1	7.1µM*	?	0.56µM*	1.4µM*	?	0.076µM*
CCCCc1ccc(NC(=O)CSCc2cc(=O)[nH][nH]2)cc1	16%	4%	-3%	-2%	6%	12µM*
CCOC(=O)Cc1csc(NC(=O)c2ccc(Br)s2)n1	-6%	-9%	1%	12%	8%	24µM*
CCOC(=O)Cc1csc(NC(=O)c2ccc(C)cc2)n1	.	-4%	14%	14%	8%	11µM*
CCSc1nnc(NC(=O)c2cccc3ccccc23)s1	3%	1%	-1%	-3%	16%	-2%
O=C(Nc1nnc(C2CC2)s1)c1cccs1	.	?	2.8µM*	3.2µM*	?	?
SMILES	SMN2 splice up	ELG1 genotox	NPC1 prom act	Rab9 promoter act	ELG1 repair inh	FLuc modulator
CCOC(=O)C1CCN(C(=O)CNC(=O)c2nn(-c3ccc(OC)c(Cl)c3)c(=O)c3ccccc23)CC1	.	1%	24%	21%	15µM*	2.7µM*
CCCCN(CC)CCNC(=O)CN1C(=O)COc2ccc(S(=O)(=O)N3CCOCC3)cc21	11%	.	.	.	.	0%
Nc1nc(-c2ccc(Oc3ccccc3)cc2)cs1	.	?	?	?	?	13µM*
COc1ccc(OC)c(C=Nc2ccccc2-c2nc3ccccc3[nH]2)c1	13µM*	?	?	?	?	4.8µM*
Cc1cc(N/N=C\c2ccccc2)nc(-c2ccccc2O)n1	?	-1%	22%	22%	?	6µM*
CCc1ccc(S(=O)(=O)Nc2cc3c(cc2C)n(C)c(=O)n3C)cc1	.	?	-32%	-34%	?	3%
N#Cc1ccccc1OCC(=O)OCC(=O)c1ccc[nH]1	.	-1%	-6%	-5%	0%	-6%
Cc1c(NC(=O)c2ccc(Br)o2)cccc1C(=O)O	?	?	?	2.5µM*	?	21µM*
COc1cccc(/C=N/NC(=O)c2ccc([N+](=O)[O-])cc2Cl)c1O	-72%	7%	-32%	-28%	11%	19µM*
Cc1cccc(Nc2nc(-c3ccc4c(c3)OCCO4)cs2)c1	11µM*	2.3µM*	2µM*	0.89µM*	?	2.7µM*
Cc1ccc(Nc2nc(=O)c3cccnc3s2)c(Br)c1	.	1%	20%	11%	20%	?
Cc1ccc(-n2c(=O)c3c4c(sc3n(CC(=O)C(C)(C)C)c2=O)CCCCC4)cc1C	2%	.	.	.	.	-7%
CC(C)(C)c1ccc(/C=C/C(=O)Nc2ccc3c(c2)OCCO3)cc1	-86%	.	-28%[46.1 µM]	-33%[46.1 µM]	.	.
C/C(=N\NC(=O)c1cc(C)nc2ccccc12)c1ccccn1	.	?	-9%	-24%	?	.
CCc1ccc2nc(NC(=O)C3CSC4(C)CCC(=O)N34)sc2c1 (stereo not drawn)	.	?	15%	9%	?	12µM*

Screening results from PubChem BioAssay.
